Test results reported in PubChem BioAssay (EPA / NIEHS).
Results filed as inconclusive are left out. The source made the active and inactive calls. How the source made its calls: active means hit-call score of the fitted dose curve at least 0.9, where 1 is the maximum; inconclusive means response in the unintended direction; inactive means score below 0.9.

Molecular target: Nuclear receptor subfamily 4 group A member 2 (Homo sapiens) (UniProt P43354)
Assay: ATG_NURR1_TRANS: Attagene TRANS-FACTORIAL HepG2 Assay for human Nuclear Receptor Related Protein 1 (NURR1) (AID 2282985)
Conditions: HepG2 Attagene TRANS reporter, mRNA readout
Summary of the method: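 Chimeric NR-Gal4 proteins were expressed in human HepG2 cells bearing GAL4-UAS reporter units, and induced reporter mRNA was quantified 24 h post-dosing by RT-PCR and capillary electrophoresis.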

Nuclear receptor subfamily 4 group A member 2 (Homo sapiens), sequence (P43354 whole entry, looked up): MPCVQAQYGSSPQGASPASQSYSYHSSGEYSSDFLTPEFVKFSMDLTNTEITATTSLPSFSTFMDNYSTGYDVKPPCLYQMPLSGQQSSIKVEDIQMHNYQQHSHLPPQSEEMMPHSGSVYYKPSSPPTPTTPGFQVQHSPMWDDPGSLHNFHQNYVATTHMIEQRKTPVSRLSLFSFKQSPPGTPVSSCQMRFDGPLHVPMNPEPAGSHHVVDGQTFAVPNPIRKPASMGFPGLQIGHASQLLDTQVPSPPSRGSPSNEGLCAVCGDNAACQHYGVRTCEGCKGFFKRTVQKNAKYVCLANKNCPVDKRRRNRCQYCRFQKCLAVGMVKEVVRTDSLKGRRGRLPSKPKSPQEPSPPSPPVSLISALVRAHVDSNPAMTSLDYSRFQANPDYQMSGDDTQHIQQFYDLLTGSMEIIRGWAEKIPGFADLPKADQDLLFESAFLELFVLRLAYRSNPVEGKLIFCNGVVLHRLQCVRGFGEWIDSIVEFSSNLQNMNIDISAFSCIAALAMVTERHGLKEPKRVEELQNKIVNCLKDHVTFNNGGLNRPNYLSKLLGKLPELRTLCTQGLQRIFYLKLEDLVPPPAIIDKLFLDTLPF

outcome, inactive:
Cc1occc(=O)c1OC(=O)C(C)C
CCOC(=O)COC(=O)c1cc(Oc2ccc(C(F)(F)F)cc2Cl)ccc1[N+](=O)[O-]
CCOc1ccccc1O
OCCOCCN1CCN(C2=Nc3ccccc3Sc3ccccc32)CC1
O=C1NC2NC(=O)NC2N1 (stereo not given)
C=CC(=O)OCCC#N
CC(=O)c1ccccn1
CC(C)CC(C)CC(O)CC(C)C (stereo not given)
CC(C)(CO)[C@@H](O)C(=O)NCCC(=O)O
COc1ccc(COC(C)=O)cc1
CCc1ccc(O)c(OC)c1
C[C@@H]1CCN(C(=O)[C@H](CCCN=C(N)N)NS(=O)(=O)c2cccc3c2NC[C@H](C)C3)[C@@H](C(=O)O)C1
COc1cccc(OC)c1O
CCCC(=O)C(CC)Sc1ccoc1C (stereo not given)
O=CCc1ccccc1
